From PubChem BioAssay AID2069 (Sanford-Burnham Center for Chemical Genomics, 2009)
Hit rate of the full screen: of about 1,200 compounds, about 210 (18%) were called active. Only a sample is shown. A number with no mark means an inactive call. Rule as the data show it: active = inhibition above about 30%; inactive = the rest.

assay: fluorescence readout artefact check – biochemical, HTRF, uHTS, artefact control for SUMOylation inhibitor project, confirmation (AID 2069); conditions: HTRF interference counterscreen, at 35 µM, stronger effect = higher value

Q: For CC(C)(C)C1CCC2(CC1)Nc1cccc3cccc(c13)N2, which inhibition is on record?
A: -2.5%

Q: With Cc1cc(NC(=O)CSc2nc3cc(C(=O)NCCCOC(C)C)ccc3c(=O)n2Cc2ccco2)no1 as the compound, how does the inhibition read?
A: 6.6%

Q: Which inhibition does the source give for CCOc1ccc(S(=O)(=O)N2CCCC(C(=O)NCc3ccco3)C2)cc1 (stereo not drawn) here?
A: -1.5%

Q: For CC(NC(=O)OC(C)(C)C)C(=O)Oc1ccc2ccc(=O)oc2c1 (stereo not drawn), which inhibition is on record?
A: 25.8%

Q: Which inhibition does the source give for O=C(Nc1ccc2nc3ccccc3nc2c1)c1ccc(Br)cc1 here?
A: 20.6%

Q: Which inhibition does the source give for Cc1[nH]n(-c2ncc(-c3ccccc3)s2)c(=O)c1C(c1ccc(Cl)cc1)C(C#N)C#N (stereo not drawn) here?
A: -20.6%

Q: For Cc1ccc(NC(=O)Nc2cccn(Cc3c(F)cccc3Cl)c2=O)cc1, which inhibition is on record?
A: 3.65%

Q: Which inhibition does the source give for CCOc1cc(CNc2ccc(N3CCN(C(C)=O)CC3)cc2)cc(Br)c1OC here?
A: -8.4%

Q: With Cc1cc2n(n1)SC(Nc1cccc3ccccc13)N2 (stereo not drawn) as the compound, how does the inhibition read?
A: -6.45%

Q: Which inhibition does the source give for NN1C(=O)/C(=C\c2ccco2)SC1=S here?
A: 4.75%

Q: Which inhibition does the source give for CC(=O)Nc1ccc(-c2cn3cccnc3n2)cc1 here?
A: 52.3% (active)

Q: For COc1ccc(/C=N/N=C2/CC(C)(C)Cc3n[nH]c(=O)cc32)cc1, which inhibition is on record?
A: 0.85%

Q: With COc1ccc(S(=O)(=O)C(C#N)c2nc3ccccc3nc2N2CCCC(C)C2)cc1 (stereo not drawn) as the compound, how does the inhibition read?
A: 13.2%

Q: Which inhibition does the source give for O=c1cc(-c2ccc(F)cc2)[nH][nH]1 here?
A: -7.15%

Q: Which inhibition does the source give for O=C(/C=C\c1ccco1)c1ccc(NC(=O)c2ccco2)cc1 here?
A: 0.2%

Q: With O=C(Nc1nccs1)c1cc(-c2ccco2)nc2ccccc12 as the compound, how does the inhibition read?
A: 22.2%

Q: For O=C(NC1(O)C(=O)c2ccccc2C1=O)c1ccccc1, which inhibition is on record?
A: 57.5% (active)

Q: Which inhibition does the source give for N#Cc1c(-c2ccc(Cl)cc2)cc(-c2cccs2)nc1SCC(=O)O here?
A: -4.9%

Q: Which inhibition does the source give for COc1ccc(-n2c(NC(=O)c3ccc(Br)o3)c(C#N)c3nc4ccccc4nc32)cc1 here?
A: 12.1%

Q: Which inhibition does the source give for O=C(O)c1ccc(C(=O)Nc2cccc3ccccc23)c(C(=O)O)c1 here?
A: 4.4%

Q: Which inhibition does the source give for O=C(Nc1ccc(Cl)c(Cl)c1)Nn1cnnc1 here?
A: 41.3% (active)

Q: For Cc1ccc(NC(=O)CSc2nnc(-c3ccco3)c(-c3ccco3)n2)cc1, which inhibition is on record?
A: 0.35%

Q: With O=C(O)c1cc(-c2ccco2)nn1-c1ccc(Cl)cc1 as the compound, how does the inhibition read?
A: 1.75%

Q: Which inhibition does the source give for CN(C)/C=N/c1nc2nccc(-c3ccc(F)cc3)n2n1 here?
A: 37.5% (active)

Q: Which inhibition does the source give for O=c1c(-c2ccccc2)coc2c(CN3CCCC3)c(O)ccc12 here?
A: 42% (active)

Q: Which inhibition does the source give for O=C(NNc1cc(N2CCOCC2)nc(N2CCOCC2)n1)c1ccc(Cl)c(Cl)c1 here?
A: -6.9%

Q: With Nc1c(N2CCOCC2)cc(Cl)c2nonc12 as the compound, how does the inhibition read?
A: 3%

Q: With O=C1C=C(O)CC(c2ccco2)C1 (stereo not drawn) as the compound, how does the inhibition read?
A: 5.85%

Q: With CC(=O)Oc1ccc2c(C)c(CC(C)O)c(=O)oc2c1 (stereo not drawn) as the compound, how does the inhibition read?
A: 42.2% (active)

Q: For CCOc1cc(/C=N/N=C(\N)c2nonc2N)cc(Br)c1OCc1cccc2ccccc12, which inhibition is on record?
A: 0.3%

Q: Which inhibition does the source give for COc1cc(/C=N/NC(=O)c2ccccc2O)ccc1OCC(=O)Nc1ccccc1 here?
A: 15.4%

Q: With COc1ccc(-c2cc(C(F)(F)F)n3ncc(C(=O)NCc4ccco4)c3n2)cc1 as the compound, how does the inhibition read?
A: 44.1% (active)

Q: With CCOC(=O)N1CCN(C2=C(NS(=O)(=O)c3ccc(NC(C)=O)cc3)C(=O)c3ccccc3C2=O)CC1 as the compound, how does the inhibition read?
A: -27.3%

Q: For O=C(Cc1cccc2ccccc12)NN1C(=O)/C(=C\c2cccnc2)SC1=S, which inhibition is on record?
A: -7.8%

Q: For CCOc1cccc2cc(-c3nnc(NCc4ccco4)s3)c(=O)oc12, which inhibition is on record?
A: 26.9%

Q: Which inhibition does the source give for COc1ccc(-c2cc(=O)[nH][nH]2)cc1 here?
A: 2.7%

Q: Which inhibition does the source give for COCC(C)N1C(=O)Cc2c1nc(N)c1c(N)nc(N3CCN(c4ccccc4F)CC3)c(C#N)c21 (stereo not drawn) here?
A: 19.1%

Q: Which inhibition does the source give for C/C(=N\OCc1nc2ccccc2c(=O)n1/N=C/c1cc(C)cc([N+](=O)[O-])c1O)c1ccccc1 here?
A: -17%

Q: With COc1ccc(S(=O)(=O)/N=C2/NC(=O)/C(=C\c3ccco3)S2)cc1 as the compound, how does the inhibition read?
A: -10.3%

Q: Which inhibition does the source give for CN(C)c1cc(N/N=C/c2ccc(Cl)cc2)nc(N(C)C)n1 here?
A: 7%

Q: For COCCNC(=O)c1c(N)n(CCCn2ccnc2)c2nc3ccccc3nc12, which inhibition is on record?
A: 40% (active)

Q: For CC(=O)Nc1cccc(NC(=S)Nc2cccc3ccccc23)c1, which inhibition is on record?
A: -2.65%

Q: For O=C1CC(N2CCOCC2)=NN1c1ccc([N+](=O)[O-])cc1, which inhibition is on record?
A: -12.8%

Q: With CC(C)(C)c1cc(=O)n(-c2ccccc2)[nH]1 as the compound, how does the inhibition read?
A: -0.65%

Q: For O=C(NCc1ccco1)Nc1ccc2snnc2c1, which inhibition is on record?
A: 38.8% (active)

Q: With CCOc1ccccc1CNc1ccc(O)cc1 as the compound, how does the inhibition read?
A: -10.2%

Q: Which inhibition does the source give for Cc1[nH]n(-c2ccccc2)c(=O)c1C(C[N+](=O)[O-])c1ccc(Br)cc1 (stereo not drawn) here?
A: -5.3%

Q: Which inhibition does the source give for O=C(NN1C(=O)/C(=C/C=C/c2ccco2)SC1=S)c1ccncc1 here?
A: 16.8%

Q: For Cc1ccc(NC2=CC(=O)CC(c3ccco3)C2)c(N)c1 (stereo not drawn), which inhibition is on record?
A: 1%

Q: With O=C(COc1ccc2oc(-c3ccco3)cc(=O)c2c1)N1CCCCC1 as the compound, how does the inhibition read?
A: 39.8% (active)

Q: Which inhibition does the source give for Cc1ccc2nsnc2c1NC(=O)c1ccc(-c2cc(Cl)ccc2Cl)o1 here?
A: 20.6%

Q: Which inhibition does the source give for Cc1cccn2c(=O)c3cc(S(=O)(=O)c4ccccc4)c(=N)n(Cc4ccco4)c3nc12 here?
A: 5.25%

Q: For N#CC1=C(N)N2C(=C(C#N)C1c1ccc(Br)cc1)Nc1ccccc12 (stereo not drawn), which inhibition is on record?
A: 7.05%

Q: With Cc1c2c(=O)n(-c3nc4ccccc4s3)nc-2cc(O)n1Cc1ccccc1 as the compound, how does the inhibition read?
A: -12.7%

Q: Which inhibition does the source give for N#Cc1c(=O)c2nc(NCc3ccccc3)ncc2n2ccccc12 here?
A: 26%

Q: Which inhibition does the source give for COc1ccccc1C(=O)Nc1sc2c(c1C(=O)NCc1ccco1)CCCC2 here?
A: 33.8% (active)

Q: For CCCCCc1c2c(cc(O)c1C(=O)O)OC(=O)c1c(cc(OC)cc1C(=O)CCCC)O2, which inhibition is on record?
A: 11.2%

Q: For COc1ccc(CCNC(=O)c2ccc3nc(-c4ccco4)c(-c4ccco4)nc3c2)cc1OC, which inhibition is on record?
A: 13.3%
